Data: PubChem BioAssay (NCATS)
Where “and” joins values, the source holds several entries; their conditions need not be identical. Identical values can stand only once. Unmarked numbers belong to inactive results. Inconclusive results are not listed. Where a call stands in place of a potency, no number is given. Calls of active or inactive are those of the source. The call rests on the fitted dose curve; in most records, active means well fitted curve in the direction sought with a large enough effect; inconclusive means small, poorly fitted or top-dose-only effect, or another doubt; inactive means no such curve, though single readings can be large; an effect the other way counts as inactive or inconclusive.

Columns and labels:
[1] = Primary qHTS for inhibitors of nuclear receptor binding SET domain protein 2 (NSD2) in an RCH-ACV wild type WT cells (2C) (AID 1645877); further: nearly all actives have a fitted effect of over 70% in size; further: potency means the concentration at half of the fitted maximal effect
[2] = target: Phospholipid hydroperoxide glutathione peroxidase GPX4 (Homo sapiens) (UniProt P36969); experiment: Primary qHTS Assay for Inhibitors of Recombinant Selenoprotein Glutathione Peroxidase 4 (GPX4) (AID 1845192); further: nearly all actives have a fitted effect of over 65% in size; further: potency means the concentration at half of the fitted maximal effect; on activity change, negative = inhibition: series mostly up to about 50 µM
In short: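 qHTS, GR-coupled: GPX4 200 nM + cpd 30 min RT → GSH 1 mM, NADPH 0.5 mM, GR 100 nM → CHP 0.5 mM start; fluor 340/450 at t0 and t15 min; no-enzyme wells as control.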

[3] = target: Luciferin 4-monooxygenase (Photinus pyralis) (UniProt P08659); experiment: Primary firefly luciferase (FLuc) qHTS assay for identification of artifact compounds. (AID 1845220); further: nearly all actives have a fitted effect of over 60% in size; on activity change, negative = inhibition: series mostly up to about 54 µM
In short: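 In this counter-screen for luciferase artifacts, test compounds met substrate (10 uM each luciferin and ATP) before 10 nM enzyme started the reaction. Light output was measured 5 min later.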

[4] = Primary fluorescence-based thiol-reactive (MSTI) qHTS assay for identification of artifact compounds. (AID 1845221); further: nearly all actives have a fitted effect of over 65% in size; further: potency means the concentration at half of the fitted maximal effect;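 on activity change, negative = thiol reactive: series mostly up to about 54 µM; thiol-reactive compounds lower the probe fluorescence signal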
In short: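 A multi-concentration qHTS design tested compounds against 4 uM MSTI, pH 7.4 phosphate-buffered saline. Plates were protected from light for 1 h at room temperature before imaging fluorescence.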

[5] = test system: Nanoluciferase (engineered Oplophorus gracilirostris luciferase); experiment: Primary Nanoluciferase (NLuc) qHTS assay for identification of artifact compounds. (AID 1845222);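 further: NLuc secreted into diluted conditioned medium of S16 cells; series mostly up to about 54 µM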
In short: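 Using secreted nanoluciferase in S16 culture medium (0.22 um filtered, 1:55 dilution), compounds were preincubated 15 min at RT. Signal was generated with Nano-Glo reagent (1:100) over 5 min.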

[6] = Primary redox qHTS assay for identification of artifact compounds. (AID 1845223)
In short: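 Redox-cycling detection via DTT (250 uM final) oxidation coupled to Amplex Red (25 uM)/HRP (250 mU/mL) in HBSS. 15 min preincubation plus 30 min after DTT, room temperature. Ex/Em 525/598 nm; 4-parameter Hill fit against DMSO and 10 uM DA3003.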

[7] = target: Glutathione peroxidase 1 (Homo sapiens) (UniProt P07203); experiment: Primary qHTS Assay for Inhibitors of Recombinant Selenoprotein Glutathione Peroxidase 1 (GPX1) (AID 1845191); further: nearly all actives have a fitted effect of over 65% in size
In short: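 GPX1 10 nM, GR 100 nM, GSH 1 mM, NADPH 0.5 mM, CHP 0.5 mM (final). 30-min cpd preincubation, RT. Ex340/Em450 read t=0, t=15 min.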

Phospholipid hydroperoxide glutathione peroxidase GPX4 (Homo sapiens), sequence (P36969 whole entry, looked up): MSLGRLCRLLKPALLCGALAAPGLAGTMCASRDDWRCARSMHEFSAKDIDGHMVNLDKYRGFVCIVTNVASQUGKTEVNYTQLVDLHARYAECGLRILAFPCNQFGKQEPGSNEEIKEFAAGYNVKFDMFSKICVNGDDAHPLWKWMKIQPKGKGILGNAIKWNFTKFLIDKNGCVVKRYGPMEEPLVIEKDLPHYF
Glutathione peroxidase 1 (Homo sapiens), sequence (P07203 whole entry, looked up): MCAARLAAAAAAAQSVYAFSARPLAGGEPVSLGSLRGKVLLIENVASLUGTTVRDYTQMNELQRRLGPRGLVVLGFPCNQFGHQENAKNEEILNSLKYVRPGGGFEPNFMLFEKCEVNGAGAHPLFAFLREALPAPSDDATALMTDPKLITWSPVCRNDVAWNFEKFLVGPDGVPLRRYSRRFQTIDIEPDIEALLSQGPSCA

C[C@@H]1C[C@@H]([C@@H](O)C(C)(C)O)O[C@H]2C[C@@]3(C)C(=C12)C[C@H](O)[C@H]1[C@@]2(C)CCC(=O)C(C)(C)C2CC[C@@]13C (stereo not given in full)
Potency [1]: inactive | Potency [2]: inactive | Potency [3]: inactive | Potency [4]: inactive | Potency [5]: inactive | Potency [6]: inactive

CC[C@]1(O)CC2CN(CCc3c([nH]c4ccccc34)[C@@](C(=O)OC)(c3cc4c(cc3OC)N(C=O)[C@H]3[C@@](O)(C(=O)OC)[C@H](OC(C)=O)[C@]5(CC)C=CCN6CC[C@]43[C@@H]65)C2)C1 (stereo not given in full)
Potency [1]: 6.4 nM (active) | Potency [2]: inactive | Potency [3]: inactive | Potency [4]: inactive | Potency [5]: inactive

CN(C)C/C=C/C(=O)Nc1cc2c(Nc3ccc(F)c(Cl)c3)ncnc2cc1OC1CCOC1 (stereo not given)
Potency [1]: 2300 nM (active) | Potency [2]: inactive | Potency [3]: inactive | Potency [4]: inactive | Potency [5]: inactive | Potency [6]: inactive

C[C@@H]1C[C@H]2O[C@@H]2/C=C\C=C\C(=O)Cc2c(Cl)c(O)cc(O)c2C(=O)O1
Potency [1]: 275 nM (active) and 640 nM (active) | Potency [2]: inactive | activity change, negative = inhibition [3]: -8.64% [at 11.6 µM] | activity change, negative = thiol reactive [4]: -4.56% [at 11.5 µM] | activity, negative = inhibition [5]: -2.67% [at 11.6 µM] | redox activity (% of DA3003) [6]: 4.19% [at 11.5 µM]

C/C=C1\[C@H](OC2OC(COC3OC(CO)C(O)C(O)C3O)C(O)C(O)C2O)OC=C(C(=O)OC)[C@H]1CC(=O)OCCc1ccc(O)cc1 (stereo not given in full)
Potency [1]: inactive | Potency [2]: inactive | Potency [3]: inactive | Potency [4]: 5610 nM (active) | Potency [5]: inactive

C=CC/C=C\C/C=C\CCCCCCCc1cccc(O)c1C(=O)O
Potency [1]: inactive | Potency [7]: inactive | Potency [5]: inactive

Cc1cc(C(=O)Nc2cccc(C(=O)Nc3cccc(C(F)(F)F)c3)c2)on1
Potency [1]: inactive | Potency [2]: inactive | Potency [3]: inactive | Potency [4]: inactive | Potency [5]: inactive | Potency [6]: inactive

Cc1cc(C)nc(NS(=O)(=O)c2ccc(NC(=S)NC(=O)COc3ccc(Br)cc3Cl)cc2)n1
Potency [1]: inactive | Potency [2]: inactive | Potency [3]: inactive | Potency [4]: inactive | Potency [5]: inactive | Potency [6]: inactive

CC(C)CC1NC(=O)C(C)NC(=O)C(CC(C)C)OC(=O)CCCNC1=O (stereo not given)
Potency [1]: inactive | Potency [2]: inactive | Potency [3]: inactive | Potency [4]: inactive | Potency [5]: inactive

NC(=O)c1cccc2cn(-c3ccc(C4CCCNC4)cc3)nc12 (stereo not given)
Potency [1]: 2050 nM (active) | Potency [2]: 20200 nM (active) | Potency [3]: inactive | Potency [4]: inactive | Potency [5]: inactive | Potency [6]: inactive

CCC1C(=O)N(C)c2cnc(Nc3ccc(C(=O)NC4CCC(N5CCN(CC6CC6)CC5)CC4)cc3OC)nc2N1C(C)C (stereo not given)
Potency [1]: 25.8 nM (active) | Potency [2]: inactive | Potency [3]: inactive | Potency [4]: inactive | Potency [5]: inactive

CC1OC(OC2C(C)OC(OC3C(O)C(CO)OC(O[C@H]4CC[C@@]5(C)C(CC[C@]6(C)C5CC=C5C7[C@@H](C)[C@H](C)CC[C@]7(C(=O)O)CC[C@]56C(=O)O)C4(C)C)C3O)C(O)C2O)C(O)C(O)C1O (stereo not given in full)
activity change, negative = cell killing [1]: -0.67% [at 9.23 µM] | Potency [2]: inactive | activity change, negative = inhibition [3]: 1.66% [at 11.6 µM] | activity change, negative = thiol reactive [4]: 65.9% [at 11.5 µM] | activity, negative = inhibition [5]: -3.75% [at 11.6 µM] | redox activity (% of DA3003) [6]: -18.3% [at 11.5 µM]

CC(C)Oc1ccc(C(=O)NC(CNC(=O)CN(C)C)Cc2ccc(-c3cn4cccc(C(C)O)c4n3)cc2)cc1Cl (stereo not given)
Potency [1]: 64.9 nM (active) | Potency [2]: inactive | Potency [3]: inactive | Potency [4]: inactive | Potency [5]: inactive | Potency [6]: inactive

Cc1c(CN2CCN(C(=O)C(C)O)CC2)sc2c(N3CCOCC3)nc(-c3cnc(N)nc3)nc12 (stereo not given)
Potency [1]: 45.9 nM (active) | Potency [2]: inactive | Potency [3]: inactive | Potency [4]: inactive | Potency [5]: inactive | Potency [6]: inactive

COc1cc(C2c3cc4c(c(O)c3CC(CO)C2C(=O)O)OCO4)cc(OC)c1O (stereo not given)
Potency [1]: 2000 nM (active) | Potency [2]: inactive | Potency [3]: inactive | Potency [4]: 10300 nM (active) | Potency [5]: inactive | Potency [6]: inactive

CCOC(=O)C(CCc1ccccc1)NC(C)C(=O)N1C(=O)N(C)CC1C(=O)O (stereo not given)
Potency [1]: inactive | Potency [2]: inactive | Potency [3]: inactive | Potency [4]: inactive | Potency [5]: inactive | Potency [6]: inactive

CCNC(=O)C1OC(n2cnc3c(N)nc(NCCc4ccc(CCC(=O)O)cc4)nc32)C(O)C1O (stereo not given)
Potency [1]: inactive | Potency [2]: inactive | Potency [3]: inactive | Potency [4]: inactive | Potency [5]: inactive | Potency [6]: inactive

O=C(O)Cc1ccc2oc(-c3ccc(NC(=O)/C=C/c4ccc(Br)cc4)c(F)c3)nc2c1
Potency [1]: inactive | Potency [2]: inactive | Potency [3]: inactive | Potency [4]: inactive | Potency [5]: inactive | Potency [6]: inactive

O=C(CO)[C@@H](O)[C@H](O[C@@H]1O[C@H](CO)[C@H](O)[C@H](O)[C@H]1O)[C@H](O)CO
Potency [1]: inactive | Potency [2]: inactive | Potency [3]: inactive | Potency [4]: inactive | Potency [5]: inactive | Potency [6]: inactive

CO[C@H]1O[C@@H]2O[C@]3(C)CC[C@H]4[C@H](C)CC[C@@H]([C@H]1C)[C@@]24OO3
Potency [1]: 7280 nM (active) | Potency [2]: inactive | Potency [3]: inactive | Potency [4]: inactive | Potency [5]: inactive | Potency [6]: inactive

CCNC(=O)Nc1ccc(-c2nc3c(c(N4CCOC[C@@H]4C)n2)CCN(c2ncccn2)C3)cc1
Potency [1]: 103 nM (active) | Potency [2]: inactive | Potency [3]: inactive | Potency [4]: inactive | Potency [5]: inactive | Potency [6]: inactive

COc1ccc(CNC(=O)c2sc3nc(C)cc(C)c3c2N)cc1
Potency [1]: inactive | Potency [2]: inactive | Potency [3]: inactive | Potency [4]: inactive | Potency [5]: inactive | Potency [6]: inactive

CC(=O)c1c(O)cc(O[C@@H]2O[C@H](CO)[C@@H](O)[C@H](O)[C@H]2O)cc1O
Potency [1]: inactive | Potency [2]: inactive | Potency [3]: inactive | Potency [4]: 4140 nM (active) | Potency [5]: inactive

C[C@@H]1COCCN1c1cc(C2(S(C)(=O)=O)CC2)nc(-c2cccc3[nH]ccc23)n1
Potency [1]: 459 nM (active) | Potency [2]: 18000 nM (active) | Potency [3]: inactive | Potency [5]: inactive | Potency [6]: inactive
